HIF activator: HIF pathway transcriptional activators, primary screen, cell-based, U2OS HRE-luciferase, luminescence | AID 1910, 2009 | activation, % at 7.5 µM (by protocol) | hit rate 0.32% among 300,000 | U2OS HRE-luciferase reporter; normalized: DMSO 0%, desferrioxamine 100%;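 active means mean activation of at least 10% of the iron chelator positive control signal, with at least half of replicates also reaching 10%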
NPR1 activator: GC-A stimulated cGMP production enhancers – HEK293 GC-A cells, cGMP TR-FRET, EC30 ANP, primary screen; Atrial natriuretic peptide receptor 1 (Homo sapiens), P16066; AID 1671463, 2021; activation, % at 10 µM; hit rate 0.14% among 370,000; 0% at EC30 ANP, 100% saturating ANP; in the data active means activation above about 40%
NPR2 activator: human GC-B receptor activators, primary screen, HEK293 GC-B cells, cGMP TR-FRET, EC30 CNP; Atrial natriuretic peptide receptor 2 (Homo sapiens), P20594; 0% at EC30 CNP, 100% saturating CNP; activation, % at 10 µM; hit rate 0.11% among 370,000; AID 1920062, 2024;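 active means activation at 10 µM reaching about 35% in either raw or pattern-adjusted values, limit read from the data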
KLK7 zymogen act: proKLK7 zymogen activators, primary screen, biochemical, fluorescence intensity; hit rate 0.9% among 370,000; purified proKLK7, EDANS-DABCYL substrate fluorescence; 100% is mature enzyme control, 0% vehicle; Kallikrein-7 (Homo sapiens), P49862; activation, % at 7 µM;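 active means activation above the mean of all tested compounds plus 3 SD, computed per campaign excluding outliers beyond control limits, cut at about 13% in these data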
proKLK7 act conf: proKLK7 zymogen activators, confirmation, biochemical, fluorescence intensity, triplicate; AID 686949, 2013; shares compounds with KLK7 zymogen act; hit rate 68% among 3,200; purified proKLK7, EDANS-DABCYL substrate fluorescence; scaled: vehicle 0, mature enzyme 100; activation, % at 7 µM;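 active means activation, as change over the incubation, above the mean of all tested compounds plus 3 SD, cut at about 13% in these data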
EDANS interfere: EDANS-DABCYL substrate optical interference, artefact control for kallikrein-7 zymogen activator project, biochemical, fluorescence intensity, high throughput; shares compounds with KLK7 zymogen act; AID 686952, 2013; hit rate 80% among 3,200; activation, % at 7 µM; no enzyme, 4 h; solvent 0%, active enzyme control 100%;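 active means activation above the all-compound mean plus 3 SD, ignoring values outside control-based bounds, cut at about 4.8% in these data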;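 further: value is the 4 h activation minus the activation read at time zero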
Numbers without * were called inactive. Sampled rows, rich in hits. Any-hit rate of the full collection: about 1.3%.

For O=C(Nc1nc2nccc(-c3ccccc3)n2n1)C(Cl)(Cl)Cl the results were HIF activator 0, NPR1 activator -3, NPR2 activator -2, KLK7 zymogen act 39*, proKLK7 act conf 47* and EDANS interfere 46*.
For Cc1c(CC(=O)NCC(=O)NCC(=O)N[C@@H](Cc2ccccc2)C(=O)O)c(=O)oc2c(C)c(O)ccc12 the results were NPR1 activator 7, NPR2 activator 1, KLK7 zymogen act 72*, proKLK7 act conf 61* and EDANS interfere 74*.
Screening C#CCCCN([C@@H](CC(C)C)C(=O)OC)S(=O)(=O)c1ccccc1Br returned NPR1 activator -5, NPR2 activator -3 and KLK7 zymogen act 0.
COc1ccc(-n2c(O)c(/C=N/NS(=O)(=O)c3cccc([N+](=O)[O-])c3)c3ccccc3c2=O)cc1OC was read as HIF activator 0, NPR1 activator -1, NPR2 activator 1, KLK7 zymogen act 24*, proKLK7 act conf 77* and EDANS interfere 67*.
`CN[C@H]1C[C@H]2c3cc(-c4ccccc4C)ccc3CCN2C[C@H]1[C@H](C)O` gave NPR1 activator -6, NPR2 activator -1 and KLK7 zymogen act 1.
`N#CCC[C@@H]1CC[C@]2(CCCN(Cc3ccc(Cl)cc3)C2)O1` gave NPR1 activator 1, NPR2 activator -4 and KLK7 zymogen act 0.
CS(=O)(=O)Oc1ccc2c(c1)O/C(=C\c1cccnc1)C2=O was read as HIF activator 0, NPR1 activator 1, NPR2 activator -6, KLK7 zymogen act 16*, proKLK7 act conf 15* and EDANS interfere 15*.
For CC1(c2nnnn2Cc2ccccc2)CCCC(=O)N1Cc1cccs1 (stereo not given) the results were NPR1 activator -1, NPR2 activator 3 and KLK7 zymogen act 0.
COc1ccc(OC)c(/C=N/NC(=O)c2ccncc2)c1 was read as HIF activator -1, NPR1 activator -1, NPR2 activator 1, KLK7 zymogen act 41*, proKLK7 act conf 41* and EDANS interfere 39*.
Screening COc1cccc(N2CC(=O)N(NC(=O)CSc3nc(C)cc(C)c3C#N)CC2=O)c1 returned HIF activator -1, NPR1 activator 1, NPR2 activator 0, KLK7 zymogen act 71*, proKLK7 act conf 42* and EDANS interfere 45*.
Screening Cc1ccc2nc(-c3ccc(NC(=O)CSc4nnc(Cc5cccs5)n4C)cc3)sc2c1 returned NPR1 activator 3, NPR2 activator -9, KLK7 zymogen act 149*, proKLK7 act conf 157* and EDANS interfere 86*.
Screening Cc1ccc(/C=C/c2nc3ccccc3[nH]2)o1 returned HIF activator 0, NPR1 activator 5, NPR2 activator 2, KLK7 zymogen act 21*, proKLK7 act conf 31* and EDANS interfere 30*.
For COc1ccc(-c2[nH]ncc2N=Nc2ccccc2)cc1 the results were HIF activator 2, NPR1 activator 2, NPR2 activator 12 and KLK7 zymogen act 0.
Screening COc1ccccc1-c1coc2c(CN3CCN(CCO)CC3)c(O)ccc2c1=O returned HIF activator 0, NPR1 activator 1, NPR2 activator 5, KLK7 zymogen act 111*, proKLK7 act conf 74* and EDANS interfere 81*.
Screening C=CCn1c(N)c(C(=O)OCCC)c2nc3ccccc3nc21 returned HIF activator 0, NPR1 activator 7, NPR2 activator 3, KLK7 zymogen act 60*, proKLK7 act conf 52* and EDANS interfere 50*.
For O=C(O)c1cc(-c2ccc(-c3ccc(F)cc3)o2)nc2ccccc12 the results were HIF activator 1, NPR1 activator 6, NPR2 activator -4, KLK7 zymogen act 33*, proKLK7 act conf 65* and EDANS interfere 76*.

Assay outcomes as filed in PubChem BioAssay.
